# Test results taken from ChEMBL document CHEMBL2218924, “A broad activity screen in support of a chemogenomic map for kinase signalling research and drug discovery” (Biochem J, 2013).
# Tests used:
# [1] = target: Platelet-derived growth factor receptor alpha (Homo sapiens) (UniProt P16234); conditions: at 1 µM
# [2] = target: Platelet-derived growth factor receptor alpha (Homo sapiens) (UniProt P16234); conditions: at 10 µM
# [3] = target: Platelet-derived growth factor receptor beta (Homo sapiens) (UniProt P09619); conditions: at 1 µM
# [4] = target: Platelet-derived growth factor receptor beta (Homo sapiens) (UniProt P09619); conditions: at 10 µM
# [5] = target: T1, 3-phosphoinositide-dependent protein kinase 1 (Homo sapiens) (UniProt O15530); conditions: at 1 µM
# T1 sequence (whole entry): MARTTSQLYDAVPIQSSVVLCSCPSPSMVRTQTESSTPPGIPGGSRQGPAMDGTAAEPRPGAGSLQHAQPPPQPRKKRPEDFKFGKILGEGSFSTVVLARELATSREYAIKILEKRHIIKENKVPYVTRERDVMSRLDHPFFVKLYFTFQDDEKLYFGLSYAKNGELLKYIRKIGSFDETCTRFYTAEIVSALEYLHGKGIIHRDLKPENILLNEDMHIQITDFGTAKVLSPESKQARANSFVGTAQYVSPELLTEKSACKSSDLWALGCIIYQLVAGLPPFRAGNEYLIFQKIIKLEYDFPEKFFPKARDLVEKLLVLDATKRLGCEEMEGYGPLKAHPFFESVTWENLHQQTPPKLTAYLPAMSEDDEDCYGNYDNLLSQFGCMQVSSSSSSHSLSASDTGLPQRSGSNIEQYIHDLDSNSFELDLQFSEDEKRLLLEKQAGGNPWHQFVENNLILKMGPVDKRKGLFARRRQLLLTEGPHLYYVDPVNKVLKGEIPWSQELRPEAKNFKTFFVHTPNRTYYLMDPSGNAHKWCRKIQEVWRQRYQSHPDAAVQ
# [6] = target: T1, 3-phosphoinositide-dependent protein kinase 1 (Homo sapiens); conditions: at 10 µM
# [7] = target: cAMP-dependent protein kinase catalytic subunit alpha (Homo sapiens) (UniProt P17612); conditions: at 1 µM
# [8] = target: cAMP-dependent protein kinase catalytic subunit alpha (Homo sapiens) (UniProt P17612); conditions: at 10 µM
# [9] = target: RAC-gamma serine/threonine-protein kinase (Homo sapiens) (UniProt Q9Y243); conditions: at 1 µM
# [10] = target: Protein kinase C alpha type (Homo sapiens) (UniProt P17252); conditions: at 1 µM
# [11] = target: Protein kinase C alpha type (Homo sapiens) (UniProt P17252); conditions: at 10 µM
# [12] = target: Protein kinase C gamma type (Homo sapiens) (UniProt P05129); conditions: at 1 µM
# [13] = target: Protein kinase C gamma type (Homo sapiens) (UniProt P05129); conditions: at 10 µM
# [14] = target: Protein kinase C delta type (Homo sapiens) (UniProt Q05655); conditions: at 1 µM
# [15] = target: Protein kinase C delta type (Homo sapiens) (UniProt Q05655); conditions: at 10 µM
# [16] = target: RAC-gamma serine/threonine-protein kinase (Homo sapiens) (UniProt Q9Y243); conditions: at 10 µM
# [17] = target: Protein kinase C beta type (Homo sapiens) (UniProt P05771); conditions: at 1 µM
# [18] = target: Protein kinase C beta type (Homo sapiens) (UniProt P05771); conditions: at 10 µM
# [19] = target: Protein kinase C beta type (Homo sapiens) (UniProt P05771); conditions: at 1 µM; remark: listed apart in the source
# [20] = target: Protein kinase C beta type (Homo sapiens) (UniProt P05771); conditions: at 10 µM; remark: listed apart in the source
# Chain of Platelet-derived growth factor receptor alpha (Homo sapiens) (P16234 whole entry): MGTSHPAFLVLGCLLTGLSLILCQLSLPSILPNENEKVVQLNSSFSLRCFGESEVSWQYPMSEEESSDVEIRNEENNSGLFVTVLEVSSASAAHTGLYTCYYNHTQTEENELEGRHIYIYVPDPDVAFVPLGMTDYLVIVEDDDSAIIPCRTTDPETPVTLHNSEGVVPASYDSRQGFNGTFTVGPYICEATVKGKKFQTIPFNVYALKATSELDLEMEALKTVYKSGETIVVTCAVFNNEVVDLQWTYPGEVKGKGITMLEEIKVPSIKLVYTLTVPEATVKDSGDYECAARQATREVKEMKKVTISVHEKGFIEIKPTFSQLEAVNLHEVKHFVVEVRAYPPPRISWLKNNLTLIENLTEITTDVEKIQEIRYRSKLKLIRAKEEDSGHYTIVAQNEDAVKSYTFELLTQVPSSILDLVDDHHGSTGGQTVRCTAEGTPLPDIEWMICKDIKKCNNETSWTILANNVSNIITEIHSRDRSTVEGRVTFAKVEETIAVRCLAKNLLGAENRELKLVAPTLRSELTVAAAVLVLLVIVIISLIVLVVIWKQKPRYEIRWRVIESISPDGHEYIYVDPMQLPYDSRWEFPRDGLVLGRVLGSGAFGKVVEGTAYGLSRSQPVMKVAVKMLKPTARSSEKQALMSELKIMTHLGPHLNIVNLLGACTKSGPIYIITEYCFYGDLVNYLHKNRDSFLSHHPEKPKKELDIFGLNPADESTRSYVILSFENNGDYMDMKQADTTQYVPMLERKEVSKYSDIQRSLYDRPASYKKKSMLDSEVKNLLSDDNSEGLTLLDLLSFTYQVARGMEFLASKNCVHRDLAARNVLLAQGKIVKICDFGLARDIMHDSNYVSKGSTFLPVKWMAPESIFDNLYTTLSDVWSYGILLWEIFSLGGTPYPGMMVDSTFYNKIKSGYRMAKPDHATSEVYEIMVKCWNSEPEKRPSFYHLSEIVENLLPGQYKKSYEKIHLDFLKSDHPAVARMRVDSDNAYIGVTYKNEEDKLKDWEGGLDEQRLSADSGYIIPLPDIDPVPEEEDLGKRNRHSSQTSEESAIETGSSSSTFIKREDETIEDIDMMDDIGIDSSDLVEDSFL
# Chain of Platelet-derived growth factor receptor beta (Homo sapiens) (P09619 whole entry): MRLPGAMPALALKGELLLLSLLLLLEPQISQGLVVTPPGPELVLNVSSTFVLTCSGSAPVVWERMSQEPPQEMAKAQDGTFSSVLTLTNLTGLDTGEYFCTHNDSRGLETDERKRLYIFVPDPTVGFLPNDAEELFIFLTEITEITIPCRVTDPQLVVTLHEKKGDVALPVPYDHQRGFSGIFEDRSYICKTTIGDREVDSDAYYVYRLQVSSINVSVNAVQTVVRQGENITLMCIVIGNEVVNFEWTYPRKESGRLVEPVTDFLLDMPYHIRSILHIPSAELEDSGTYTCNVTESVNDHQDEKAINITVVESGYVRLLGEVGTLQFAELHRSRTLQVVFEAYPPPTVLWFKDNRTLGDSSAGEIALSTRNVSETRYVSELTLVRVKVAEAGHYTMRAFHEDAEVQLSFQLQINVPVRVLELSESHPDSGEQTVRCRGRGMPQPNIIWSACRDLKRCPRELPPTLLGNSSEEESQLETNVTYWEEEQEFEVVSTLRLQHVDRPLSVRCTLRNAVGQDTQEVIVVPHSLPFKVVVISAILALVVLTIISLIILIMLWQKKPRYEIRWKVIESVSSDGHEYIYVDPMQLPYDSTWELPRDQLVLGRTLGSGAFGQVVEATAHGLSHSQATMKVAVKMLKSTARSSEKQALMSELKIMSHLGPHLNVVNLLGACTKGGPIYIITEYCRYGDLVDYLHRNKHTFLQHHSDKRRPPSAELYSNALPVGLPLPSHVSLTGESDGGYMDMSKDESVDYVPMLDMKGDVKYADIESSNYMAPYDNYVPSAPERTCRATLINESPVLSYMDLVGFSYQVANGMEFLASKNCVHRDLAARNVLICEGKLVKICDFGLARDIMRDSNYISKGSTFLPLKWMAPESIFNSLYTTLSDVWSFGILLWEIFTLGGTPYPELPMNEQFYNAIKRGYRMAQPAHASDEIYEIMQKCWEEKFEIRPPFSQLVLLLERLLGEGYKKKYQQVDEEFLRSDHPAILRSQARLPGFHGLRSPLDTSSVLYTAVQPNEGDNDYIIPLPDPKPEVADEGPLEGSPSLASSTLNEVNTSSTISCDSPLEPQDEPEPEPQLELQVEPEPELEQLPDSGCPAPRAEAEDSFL
# Chain of RAC-gamma serine/threonine-protein kinase (Homo sapiens) (Q9Y243 whole entry): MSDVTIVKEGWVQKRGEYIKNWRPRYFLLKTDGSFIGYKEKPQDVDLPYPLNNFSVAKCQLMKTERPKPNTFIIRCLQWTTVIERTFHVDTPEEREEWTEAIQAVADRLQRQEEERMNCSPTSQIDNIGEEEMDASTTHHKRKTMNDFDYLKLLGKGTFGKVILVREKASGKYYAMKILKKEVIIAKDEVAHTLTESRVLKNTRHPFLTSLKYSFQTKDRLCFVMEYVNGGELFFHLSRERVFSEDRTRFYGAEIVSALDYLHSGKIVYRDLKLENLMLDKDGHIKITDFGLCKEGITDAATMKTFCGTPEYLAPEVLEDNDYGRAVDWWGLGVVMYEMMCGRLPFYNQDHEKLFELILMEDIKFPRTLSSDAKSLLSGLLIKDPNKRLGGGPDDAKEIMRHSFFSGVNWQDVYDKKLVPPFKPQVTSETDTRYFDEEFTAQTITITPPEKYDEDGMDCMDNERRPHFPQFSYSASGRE
# Chain of Protein kinase C beta type (Homo sapiens) (P05771 2-671 limits assumed): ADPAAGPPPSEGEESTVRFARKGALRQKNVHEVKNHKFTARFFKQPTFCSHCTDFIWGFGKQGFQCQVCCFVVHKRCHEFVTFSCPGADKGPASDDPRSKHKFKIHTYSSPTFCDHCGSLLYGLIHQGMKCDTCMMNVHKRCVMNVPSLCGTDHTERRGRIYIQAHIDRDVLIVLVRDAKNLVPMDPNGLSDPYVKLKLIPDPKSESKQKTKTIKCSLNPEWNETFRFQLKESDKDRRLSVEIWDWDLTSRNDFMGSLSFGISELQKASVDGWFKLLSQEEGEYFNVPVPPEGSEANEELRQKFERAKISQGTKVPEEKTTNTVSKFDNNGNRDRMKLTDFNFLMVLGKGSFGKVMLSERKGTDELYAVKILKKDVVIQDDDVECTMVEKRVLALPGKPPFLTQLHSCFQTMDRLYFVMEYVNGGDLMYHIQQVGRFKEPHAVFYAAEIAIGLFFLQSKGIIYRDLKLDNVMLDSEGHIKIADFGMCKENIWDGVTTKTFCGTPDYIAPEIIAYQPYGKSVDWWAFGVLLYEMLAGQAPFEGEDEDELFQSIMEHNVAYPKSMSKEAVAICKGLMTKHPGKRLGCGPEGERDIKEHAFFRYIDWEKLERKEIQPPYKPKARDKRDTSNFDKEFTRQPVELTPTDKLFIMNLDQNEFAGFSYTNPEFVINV
# Chain of Protein kinase C delta type (Homo sapiens) (Q05655 whole entry, looked up): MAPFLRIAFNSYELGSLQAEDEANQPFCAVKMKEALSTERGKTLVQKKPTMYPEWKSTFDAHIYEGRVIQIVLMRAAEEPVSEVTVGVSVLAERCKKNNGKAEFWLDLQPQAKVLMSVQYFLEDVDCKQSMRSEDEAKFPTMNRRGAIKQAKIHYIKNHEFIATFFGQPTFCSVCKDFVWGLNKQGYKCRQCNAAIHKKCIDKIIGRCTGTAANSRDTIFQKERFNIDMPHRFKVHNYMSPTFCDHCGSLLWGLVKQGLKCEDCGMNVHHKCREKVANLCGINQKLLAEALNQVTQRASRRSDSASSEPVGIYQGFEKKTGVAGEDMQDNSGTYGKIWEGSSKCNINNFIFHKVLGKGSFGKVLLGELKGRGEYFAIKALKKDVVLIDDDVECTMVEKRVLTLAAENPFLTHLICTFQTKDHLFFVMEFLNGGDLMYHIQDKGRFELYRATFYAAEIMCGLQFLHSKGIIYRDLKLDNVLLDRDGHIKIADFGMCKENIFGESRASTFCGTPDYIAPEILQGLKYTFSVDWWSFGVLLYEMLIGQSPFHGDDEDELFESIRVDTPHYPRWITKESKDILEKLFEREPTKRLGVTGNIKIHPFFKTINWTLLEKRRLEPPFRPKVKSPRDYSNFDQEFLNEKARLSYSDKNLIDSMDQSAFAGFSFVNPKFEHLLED
SMILES,residual activity [1] [%],residual activity [2] [%],residual activity [3] [%],residual activity [4] [%],residual activity [5] [%],residual activity [6] [%],residual activity [7] [%],residual activity [8] [%],residual activity [9] [%],residual activity [10] [%],residual activity [11] [%],residual activity [12] [%],residual activity [13] [%],residual activity [14] [%],residual activity [15] [%],residual activity [16] [%],residual activity [17] [%],residual activity [18] [%],residual activity [19] [%],residual activity [20] [%]
O=C1Nc2ccc(Br)cc2/C1=C\c1cc2c([nH]1)CCCC2,34,23,74,51,109,99,108,80,105,104,105,109,111,100,107,,,,,
COc1ccc(S(=O)(=O)N(CCO)c2ccccc2CN(C)C/C=C/c2ccc(Cl)cc2)cc1,109,95,109,104,119,114,105,,104,107,94,99,104,108,106,56,106,102,115,96
O=C1Nc2ccccc2/C1=C1/Nc2ccccc2/C1=N\OCCC(O)CO (stereo unspecified),79,28,79,24,29,6,,38,80,96,65,81,74,,,36,108,,97,99
Oc1ccc(-c2nc(-c3ccc(F)cc3)c(-c3ccncc3)[nH]2)cc1,117,105,111,97,108,94,,,107,112,92,106,103,98,90,77,124,85,110,81
Nc1cccc(-c2cc3c(Oc4cccc(O)c4)ncnc3[nH]2)c1,48,10,48,8,92,40,94,85,,,97,98,101,100,95,,,,104,95
CO[C@@H]1[C@H](N(C)C(=O)c2ccccc2)C[C@H]2O[C@]1(C)n1c3ccccc3c3c4c(c5c6ccccc6n2c5c31)C(=O)NC4,54,32,46,25,2,1,,10,22,36,14,15,6,21,9,14,66,14,61,45
N#Cc1cnc2cnc(NCc3cccnc3)cc2c1Nc1ccc(F)c(Cl)c1,97,54,119,88,45,41,5,1,,98,55,,,61,24,,18,18,,
CC#CC(=O)Nc1cc2c(Nc3ccc(F)c(Cl)c3)ncnc2cn1,113,42,105,86,102,100,99,77,93,103,96,109,105,94,102,91,113,103,101,101
